# Bioassay records as filed in PubChem.
# In the library only some 3.2% were active in any assay of this set; here they are far more common.
# Rtt109 Vps75 – inhibitors of C. albicans Rtt109/Vps75 HAT, primary screen, biochemical, ThioGlo CoA-SH fluorescence, plate reader | Histone acetyltransferase RTT109 (Candida albicans (strain SC5314 / ATCC MYA-2876)), … | purified Rtt109/Vps75, 4 h | inhibition, % at 34.9 µM | 330,000 tested, 0.16% active;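 active means inhibition of at least 50% in every replicate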
# SMARCA2 activ – SMARCA2 (BRM) function activators, primary screen, cell-based, luminescence, high throughput. MG213 cells, MMTV-luciferase reporter, dexamethasone, overnight. 370,000 tested, 1% active. AID 652017, 2013. activation, % at 9.1 µM; in the data active means activation above about 7.8%;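 further: 0% = vehicle wells and 100% = reference activator wells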
# esBAF inh – Bmi1 luciferase reporter increase in mESCs, primary screen, esBAF inhibitor project, mouse ES cells, Bmi1 luciferase knock-in, single point | AID 602393, 2012 | reporter increase, % at 12.5 µM | 24 h; 100% = twice the neutral-well signal | 350,000 tested, 2% active; in the data active means activation above about 40%;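 further: 0% = median of the plate's neutral control wells and 100% = double that signal; a rise in the Bmi1 reporter signal indicates esBAF inhibition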
# Dyrk1A ADPGlo – rat Dyrk1A kinase inhibitors, primary screen, biochemical, single point, plate reader. Dual specificity tyrosine-phosphorylation-regulated kinase 1A (Rattus norvegicus), Q63470. ADP-Glo luminescence, NFATc1 peptide. inhibition, % at 12.5 µM. 310,000 tested, 0.43% active. AID 504441, 2011; in the data active means inhibition above about 50%;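 further: plate controls were vehicle with enzyme for no effect and no enzyme for full effect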
# dFosB activator – activators of delta FosB homodimer, primary screen, biochemical, fluorescence polarization, TAMRA-CDK5 oligo, single point; Protein FosB (Mus musculus), P13346; purified delta FosB; percent of positive-control signal above neutral wells; activation, % at 25 µM; 340,000 tested, 0.99% active;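 active means mean activation above about 17%, with every replicate also reaching it, limit read from the data, passing the limit was not always enough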
# Target sequence (P13346 whole entry, looked up): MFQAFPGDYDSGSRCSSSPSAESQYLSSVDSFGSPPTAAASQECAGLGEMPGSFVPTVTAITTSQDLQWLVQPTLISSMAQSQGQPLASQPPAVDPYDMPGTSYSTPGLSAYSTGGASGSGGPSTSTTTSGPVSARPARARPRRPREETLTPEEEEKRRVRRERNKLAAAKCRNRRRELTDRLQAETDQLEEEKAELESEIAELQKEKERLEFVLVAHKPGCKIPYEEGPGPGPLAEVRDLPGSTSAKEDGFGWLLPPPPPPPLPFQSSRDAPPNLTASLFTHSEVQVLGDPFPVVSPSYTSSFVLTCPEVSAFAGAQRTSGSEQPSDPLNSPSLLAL
# CDK5 inh – inhibitors of human CDK5/p35 kinase, primary screen, biochemical, single concentration | Cyclin-dependent kinase 5 (Homo sapiens) + Cyclin-dependent kinase 5 activator 1 (Homo … | Recombinant CDK5/p35, ADP-Glo luminescence, 60 min | inhibition, % at 10 µM | 330,000 tested, 0.01% active;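 active means highest replicate inhibition of at least 50% and at least 75% of replicates reaching 50%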;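 further: plate controls were DMSO neutral control for no effect and GW8510 at 10 µM for full effect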
# Starred values were filed as active, the others as inactive; · = no result shown.
SMILES,Rtt109 Vps75,SMARCA2 activ,esBAF inh,Dyrk1A ADPGlo,dFosB activator,CDK5 inh
CC1CCCCC1NC(=O)CCCn1c(=S)[nH]c2ccccc2c1=O (stereo unspecified),0,-4,0,-3,3,1
N#C/C(=C/c1ccc(N2CCCCC2)o1)C(=O)Nc1ccc2ccccc2c1,·,0,·,1,-17,0
Cc1ccc(NC(=O)c2ccc([N+](=O)[O-])cc2)cc1S(=O)(=O)N(C)C,4,1,49*,-2,4,1
O=C(O)c1cc(NC(=O)c2ccccc2F)cc(NC(=O)c2ccccc2F)c1,-8,-1,-10,2,-4,-1
CCCc1cn(CC[C@@H]2CC[C@H](NC(=O)Nc3ccccc3F)[C@H](CO)O2)nn1,·,·,-8,·,·,·
Cc1ccsc1/C=N/Nc1ncc(Cl)cc1Cl,-7,6,55*,0,3,-8
CC1OC1c1ccc(-c2ccc(C3OC3C)cc2)cc1 (stereo unspecified),3,3,77*,-9,-7,0
Cc1noc(C)c1NC(=O)Nc1cccc2c1O[C@@H](CN(C)S(C)(=O)=O)[C@@H](C)CN([C@H](C)CO)C2=O,·,·,0,·,·,·
CCOC(=O)c1cc2nc(-c3ccccc3)cc(C)n2n1,-2,2,-1,7,-22,-2
CCOC(=O)c1ccc(N=c2scc(C)n2CC)cc1,-5,7.8*,58*,0,-1,-1
Cn1ccsc1=NC(=O)c1ccc(S(=O)(=O)C(F)F)cc1,-8,1,58*,-3,-5,-1
O=C(Nc1ccc2nc(-c3ccccc3)[nH]c2c1)c1ccco1,5,5,54*,-2,-3,1
COc1ccccc1C(=O)Nc1nc2cc3c(cc2s1)OCO3,-15,4,57*,-3,6,1
O=C(NCCc1ccccc1)c1cccc([N+](=O)[O-])c1,-1,2,56*,-3,7,0
C[C@H](CO)N1C[C@H](C)[C@@H](CN(C)Cc2cncnc2)Oc2cc(C3=CCCC3)ccc2S1(=O)=O,·,·,2,·,·,·
CC(C)(C)c1csc(NC(=O)c2ccc(Cl)s2)n1,12,0,94*,-2,-10,0
Cc1cccc(N2C(S)=C(C#N)C(=O)NC2c2cccs2)c1 (stereo unspecified),121*,-2,·,-5,-2,2
COc1cc(/C=N\NC(=O)c2ccc(C)nc2)ccc1OC(=O)c1ccco1,16,1,·,1,-14,-2
N#C/C(=C\c1c(Cl)cccc1Cl)c1nn(-c2ccccc2)c(-n2cccc2)c1C#N,56*,-3,-10,-2,-9,0
NC(=O)CC(NC(=O)Cc1cccc2ccccc12)c1ccc(NCCc2ccc(F)cc2)c([N+](=O)[O-])c1 (stereo unspecified),-2,0,0,3,-2,-2
O=C(C1CCOCC1)N1C[C@@H]2[C@H](c3ccccc31)[C@@H](CO)N2C(=O)Nc1cccc(F)c1,·,·,-3,·,·,·
C[C@H]1CN([C@@H](C)CO)C(=O)c2cccc(NC(=O)Nc3cccc4ccccc34)c2O[C@H]1CN(C)S(C)(=O)=O,·,·,1,·,·,·
CC(=O)c1ccc(NC(=O)CSCCO)cc1,-5,0,27,-1,7,-1
COc1cc(Cl)ccc1OCc1cc(C(=O)NCc2cc(C(C)C)no2)no1,4,7,79*,3,-9,0
Cc1c(-c2ccccc2)[nH]n2c(=O)c3c(nc12)CCCC3,4,5,·,6,-3,0
Cc1csc(NC(=O)c2cccs2)n1,9,1,·,21,-8,0
CCOC(=O)c1ccc(-n2c(CN3CCN(CC)CC3)nc3ccc([N+](=O)[O-])cc3c2=O)cc1,8,7.9*,-2,10,-7,-5
S=C(c1cn(CCOc2ccccc2)c2ccccc12)N1CCCC1,1,-11,·,-2,7,1
Nc1nc(Nc2ccc(Cl)cc2)nc(NCc2ccco2)c1[N+](=O)[O-],-5,4,·,18,57*,1
